Experimental data from PubChem BioAssay AID488841 (Sanford-Burnham Center for Chemical Genomics, 2010).
Out of some 1,400 compounds screened, about 380 (27%) were called active.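 The calls were made as follows: active = mean inhibition above 50% across duplicate retests at 10 µM; inactive = the rest.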 This is one part of the list.

assay: inhibition of NALP1/ASC/caspase-1 reporter signal in yeast, confirmation, NALP1 inhibitor project, S. cerevisiae, luminescence, single concentration (AID 488841);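 also: plate controls were DMSO in galactose medium for no effect and cells in plain SD medium for full effect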; settings: S. cerevisiae NALP1/ASC/Caspase-1 reporter, beta-gal luminescence; at 10 µM; active compounds read high

Compound	inhibition
O=c1c(O)c(-c2cccs2)oc2ccccc12	78% (active)
COc1ccc(NCc2ccc([N+](=O)[O-])s2)cc1	14.8% (inactive)
COC(=O)c1c(NC(NC(=O)C(C)C)C(Cl)(Cl)Cl)sc2c1CCC2 (configuration not stated)	21% (inactive)
O=C1C=CC(=O)N1c1ccc(N2CCCCC2)cc1	70.8% (active)
Clc1ccc2c(N/N=C/c3cccc(Br)c3)ccnc2c1	42.9% (inactive)
O=C(NCc1cccs1)c1csc2ccccc12	51.3% (active)
Cc1c(C)c2cc(Cl)c(O)c(CN3CCCCC3)c2oc1=O	31.9% (inactive)
O=C1NC(c2ccccc2)Nc2c1sc(=S)n2-c1ccccc1 (configuration not stated)	25.1% (inactive)
O=C(c1ccccc1-c1ccccc1)N1CCN(c2ccccn2)CC1	29.1% (inactive)
COc1ccc(/C=N/NC(=O)c2csc(-n3nc(C)cc3C(F)(F)F)n2)cc1	17.9% (inactive)
O=C1c2ccccc2C(=O)c2cc(NC(=O)C3CC3)ccc21	44% (inactive)
C/C(=N\NC(=O)Nc1ccccc1)c1ccccc1	47.1% (inactive)
O=C(O)c1cccnc1C(=O)N1CCc2c([nH]c3ccccc23)C1C(F)(F)F (configuration not stated)	0.7% (inactive)
COc1ccccc1OCC(=O)NCCSCc1ccccc1Cl	55.5% (active)
CC(/C=N/NC(=O)CSc1ccccn1)=C\c1ccc(C(C)C)cc1	26.2% (inactive)
CCc1ccc(OCCCC(=O)Nc2cccc(C(=O)O)c2)cc1	27.1% (inactive)
C#C[C@]1(O)CC[C@H]2[C@@H]3CCc4cc(O)ccc4[C@H]3CC[C@@]21C	65.4% (active)
O=S(=O)(/C=C/c1ccccc1)NC1CCCCCCC1	61.6% (active)
OCCN(CCO)c1ncnc2c1oc1ccc(Br)cc12	31.3% (inactive)
Cc1ccc(S(=O)(=O)N[C@@H](Cc2ccccc2)C(=O)CCl)cc1	-1.6% (inactive)
COc1ccc(CNc2nc(C)c([N+](=O)[O-])c(C)c2C#N)cc1	29.2% (inactive)
CCCCN(C)CCC(=O)Nc1ccc(Cl)cc1	28.4% (inactive)
S=c1[nH]nc(-c2ccco2)n1/N=C/c1cccc(Cl)c1Cl	56% (active)
O=C(c1ccc(COc2ccccc2Br)cc1)N1CCCCC1	36.5% (inactive)
Cc1cc(N/N=C/c2cccc(Cl)c2)nc(NCc2ccccc2)n1	44.8% (inactive)
CCCCCCCCCCCCCCCC[n+]1ccc(C(N)=O)cc1	81.4% (active)

Compound	inhibition
O=S(=O)(c1ccc(Br)cc1)N1CCCN(Cc2cccc(F)c2)CC1	59.5% (active)
O=C(/C=C/Sc1ccccc1)c1ccc(Cl)cc1	38.4% (inactive)
COc1ccc(CC(C)N2CCN(Cc3ccccc3)CC2)c(OC)c1 (configuration not stated)	27.8% (inactive)
NC(=NCCc1ccc(Cl)cc1)NS(=O)(=O)c1ccc(F)cc1	23.1% (inactive)
O=C(COc1cccc2ccccc12)N1CCN(c2ccccc2)CC1	48.1% (inactive)
CC(C)OCCCNC(=O)c1cc2c(=O)n(C)c3ccccc3c2n1C	18.5% (inactive)
CCN(CCO)Cc1csc2ccc(Br)cc12	41% (inactive)
O=C(NC1CCCC1)C(c1ccccn1)N(C(=O)c1csnn1)C1CC1 (configuration not stated)	18.6% (inactive)
CC1CN(S(=O)(=O)c2ccc(C(=O)Nc3nc(-c4cc5ccccc5o4)cs3)cc2)CC(C)O1 (configuration not stated)	30.1% (inactive)
COc1ccc(NC(=O)N2CCC(CO)(CC3CCCCO3)CC2)c(OC)c1 (configuration not stated)	29.4% (inactive)
CC(=O)N1CCCc2cc(S(=O)(=O)N3CCc4ccccc4C3)ccc21	33.2% (inactive)
CCOc1cc(CNC2CCCC2)cc(Cl)c1OCc1ccc(F)cc1	50.7% (active)
Cc1cc(C)n(CCOc2ccc(Cl)cc2Cl)n1	53.1% (active)
N#Cc1ccc(Oc2nc(Nc3ccc(F)cc3)nc(N3CCCC3)n2)cc1	29.6% (inactive)
Cc1ccc(CC(=O)Nc2ccccc2-c2ccccc2)cc1C	35.9% (inactive)
Cc1cc(C(=O)COC(=O)c2ccc[nH]c2=O)c(C)n1-c1ccc(F)cc1	39% (inactive)
COC(=O)c1cc(=O)n(-c2c(Cl)cc(C(F)(F)F)cc2Cl)[nH]1	28.1% (inactive)
O=C(Nc1ccc(C#Cc2ccccc2)cc1)C1CC1	56.5% (active)
Cc1cc(Nc2ccccc2)nn1C(=O)c1ccccc1	44.5% (inactive)
CN1CCN(C(=O)CSc2nc3c(c(=O)n(C)c(=O)n3C)n2C)CC1	29.1% (inactive)
CCOC(=O)c1cc([N+](=O)[O-])c([N+](=O)[O-])cc1NC(C)=O	24.9% (inactive)
CC(OC(=O)Cc1c(F)cccc1Cl)C(=O)NCCC1=CCCCC1 (configuration not stated)	46.2% (inactive)
Cc1cc(OCCN2CCCC2)cc(C(C)C)c1	34.4% (inactive)
CN(C)c1ccc(/C=C/c2ccc3ccccc3[n+]2C)cc1	85.5% (active)
COC(=O)c1ccc(NC(=O)CN2C(=O)CNC2=O)cc1	32.5% (inactive)
CC1CCC2C(=O)N(c3ccc(C(=O)Oc4cccc5cccnc45)cc3)C(=O)C2C1 (configuration not stated)	31.1% (inactive)
